Measurements: publication PMC4336329 (PLoS ONE, 2015)
About 14,000 (4.5%) of roughly 310,000 compounds showed an effect of 50% or more. The effect is printed as a negative number. The sample as a whole holds a higher share of strong results than the screen did.

Target: human ether-à-go-go-related gene (hERG) potassium channel (human, UniProt Q12809)
Experiment: primary screen, population patch clamp on CHO cells stably expressing hERG; higher = less effect of the substance
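Note: peak tail current of the secondary pulse compared with the same well before compound.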

Sequence of human ether-à-go-go-related gene (hERG) potassium channel (Q12809 whole entry, looked up): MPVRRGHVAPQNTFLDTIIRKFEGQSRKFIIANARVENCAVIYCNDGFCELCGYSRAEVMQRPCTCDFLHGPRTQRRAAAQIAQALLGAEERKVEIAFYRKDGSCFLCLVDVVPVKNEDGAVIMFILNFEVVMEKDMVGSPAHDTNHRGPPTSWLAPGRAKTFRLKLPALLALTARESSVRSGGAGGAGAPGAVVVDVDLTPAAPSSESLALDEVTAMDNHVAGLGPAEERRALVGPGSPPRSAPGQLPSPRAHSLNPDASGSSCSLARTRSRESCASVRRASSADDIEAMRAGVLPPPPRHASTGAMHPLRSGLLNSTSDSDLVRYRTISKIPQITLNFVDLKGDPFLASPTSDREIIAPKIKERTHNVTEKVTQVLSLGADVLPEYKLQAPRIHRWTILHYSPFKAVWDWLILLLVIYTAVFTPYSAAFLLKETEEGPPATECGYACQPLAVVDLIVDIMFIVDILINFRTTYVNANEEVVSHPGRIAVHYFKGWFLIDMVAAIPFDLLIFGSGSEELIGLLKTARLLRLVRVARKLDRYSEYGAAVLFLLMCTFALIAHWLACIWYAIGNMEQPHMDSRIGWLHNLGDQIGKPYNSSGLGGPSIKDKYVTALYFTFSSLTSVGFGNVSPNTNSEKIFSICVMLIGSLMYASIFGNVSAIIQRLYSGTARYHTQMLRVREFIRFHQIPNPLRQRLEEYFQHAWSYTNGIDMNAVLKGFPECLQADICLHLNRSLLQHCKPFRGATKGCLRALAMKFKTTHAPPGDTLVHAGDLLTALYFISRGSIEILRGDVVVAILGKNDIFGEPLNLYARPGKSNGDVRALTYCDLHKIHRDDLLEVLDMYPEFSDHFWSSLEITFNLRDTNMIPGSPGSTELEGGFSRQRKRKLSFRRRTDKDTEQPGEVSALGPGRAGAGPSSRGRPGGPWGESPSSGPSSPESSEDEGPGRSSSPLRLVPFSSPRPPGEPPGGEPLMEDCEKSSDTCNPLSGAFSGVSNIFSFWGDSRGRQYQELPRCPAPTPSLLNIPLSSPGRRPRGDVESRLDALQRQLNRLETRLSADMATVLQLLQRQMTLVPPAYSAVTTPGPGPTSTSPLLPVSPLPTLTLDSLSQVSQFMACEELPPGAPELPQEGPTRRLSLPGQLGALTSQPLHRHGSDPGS

How did the “hERG current change (%, negative = inhibition) at 10uM” value turn out when COc1ccc(N2CCN(C(C)C(=O)N3CCc4ccccc43)CC2)cc1 (stereo not shown) was run?
Its value is -17.7%.

CCN(CC)CCNC(=O)c1ccc(NC(=O)C2CCN(c3ncnc4sc(C)c(C)c34)CC2)cc1 was tested. Which “hERG current change (%, negative = inhibition) at 10uM” value did it give?
The value was -29.8%.

How did the “hERG current change (%, negative = inhibition) at 10uM” value turn out when COc1cccc(OC)c1C(=O)NC(C)CCc1ccccc1 (stereo not shown) was run?
The value was -19.1%.

Which “hERG current change (%, negative = inhibition) at 10uM” value does the source give for CCN1CCN(CCNC(=O)c2ccc3c(c2)N(Cc2ccc(F)cc2)C(=O)/C(=C/c2ccccc2)S3)CC1 here?
Its value is -42.7%.

How did the “hERG current change (%, negative = inhibition) at 10uM” value turn out when CC(=O)N1CCN(c2ccccc2NC(=O)c2cccs2)CC1 was run?
The value was -43.8%.

How did the “hERG current change (%, negative = inhibition) at 10uM” value turn out when CC(C)=CCN1CCN(Cc2cnc(-c3ccccc3)s2)CC1CCO (stereo not shown) was run?
Its value is -49.2%.

With COc1ccc(CCN(C)c2ccc(C(N)=O)cc2[N+](=O)[O-])cc1OC as the compound, how does the “hERG current change (%, negative = inhibition) at 10uM” value read?
Its value is -6.3%.

With CCN1CCN(c2cc(C)c3cc(NC(=S)NCCCOC)ccc3n2)CC1 as the compound, how does the “hERG current change (%, negative = inhibition) at 10uM” value read?
Its value is 5.8%.

O=C(COc1ccc(F)cc1)c1ccc2c(c1)CCCC2 was tested. Which “hERG current change (%, negative = inhibition) at 10uM” value did it give?
Its value is -5.65%.

For COc1ccc(CCNC2CCc3ccccc3C2)cc1 (stereo not shown), which “hERG current change (%, negative = inhibition) at 10uM” value is on record?
The value was -56%.

How did the “hERG current change (%, negative = inhibition) at 10uM” value turn out when Cc1ccc(S(=O)(=O)NCCNC(=O)c2ccccc2)cc1 was run?
The value was 12.4%.

Which “hERG current change (%, negative = inhibition) at 10uM” value does the source give for C1=C(c2c[nH]c3ccccc23)CCNC1 here?
Its value is 7.59%.

Which “hERG current change (%, negative = inhibition) at 10uM” value does the source give for COc1ccc(/C=N/NC(=O)Cn2cnc3ccccc3c2=O)cc1OC here?
The value was -6.77%.

For CCOc1cc(CNCCCN2CCOCC2)ccc1OCC(=O)Nc1cccc2ccccc12.Cl, which “hERG current change (%, negative = inhibition) at 10uM” value is on record?
Its value is -7.77%.

Which “hERG current change (%, negative = inhibition) at 10uM” value does the source give for Cc1c(NC2=CC(=O)CCC2)c(=O)n(-c2ccccc2)n1C here?
The value was 8.37%.

How did the “hERG current change (%, negative = inhibition) at 10uM” value turn out when Cc1ccc(S(=O)(=O)c2nc(NN(C)C)sc2Cl)cc1 was run?
Its value is -5.48%.

With O=C1CCN(Cc2ccccc2)CCN1CCOc1ccccc1 as the compound, how does the “hERG current change (%, negative = inhibition) at 10uM” value read?
Its value is -10.4%.

C=CCN(CC=C)Cc1c(O)ccc2c1oc(=O)c1ccccc12 was tested. Which “hERG current change (%, negative = inhibition) at 10uM” value did it give?
The value was -71.6%.

COc1ccc(/C=C(\NC(=O)c2ccc(Cl)cc2)C(=O)NCCCn2ccnc2)cc1OC was tested. Which “hERG current change (%, negative = inhibition) at 10uM” value did it give?
The value was 13.9%.

How did the “hERG current change (%, negative = inhibition) at 10uM” value turn out when CCC1=C(c2ccc(C)cc2)S(=O)(=O)N=C1N1CCC(C(=O)NCCCN2CCCCC2)CC1 was run?
Its value is 20.5%.

With CC1CCN(c2nc(N3CCCCC3)nc(N3CCCCC3)n2)CC1 as the compound, how does the “hERG current change (%, negative = inhibition) at 10uM” value read?
The value was 9.57%.

Which “hERG current change (%, negative = inhibition) at 10uM” value does the source give for Cc1ccc(CN2CCN(Cc3cn[nH]c3C3CCCCC3)CC2CCO)cc1 (stereo not shown) here?
Its value is -62.9%.

With Cc1c(NC(=O)c2noc3c2CCc2ccccc2-3)c(=O)n(-c2ccccc2)n1C as the compound, how does the “hERG current change (%, negative = inhibition) at 10uM” value read?
The value was -52.9%.

How did the “hERG current change (%, negative = inhibition) at 10uM” value turn out when O=C(C1COc2ccccc2O1)N1CCN(c2ccc(F)cc2)CC1 (stereo not shown) was run?
Its value is -40.7%.

Which “hERG current change (%, negative = inhibition) at 10uM” value does the source give for CCOc1ccc(NC(=O)CSc2nnc(-c3ccccc3)n2N)cc1 here?
The value was 6.02%.

How did the “hERG current change (%, negative = inhibition) at 10uM” value turn out when N#Cc1cccc(NC(=O)CN2CCCCCC2)c1 was run?
Its value is -10.9%.

For CCN1CCN(C(=S)Nc2ccc3nc4n(c(=O)c3c2)CCCCC4)CC1, which “hERG current change (%, negative = inhibition) at 10uM” value is on record?
Its value is 1.83%.

Which “hERG current change (%, negative = inhibition) at 10uM” value does the source give for Cc1sc2nc(CN3CCOCC3)nc(N3CCN(S(=O)(=O)c4ccccc4)CC3)c2c1C here?
Its value is -41.6%.

Cc1ccc(Cl)cc1NC(=S)N(CCCN1CCOCC1)Cc1ccco1 was tested. Which “hERG current change (%, negative = inhibition) at 10uM” value did it give?
Its value is -28.5%.

With Cc1ccc(C(=O)NCCOc2ccc(Cl)cc2)cc1 as the compound, how does the “hERG current change (%, negative = inhibition) at 10uM” value read?
The value was 1.42%.

O=S(=O)(c1ccccc1)c1nc(-c2ccco2)oc1NCCCN1CCOCC1 was tested. Which “hERG current change (%, negative = inhibition) at 10uM” value did it give?
The value was -6.01%.

COc1ccc(CCNC(=O)c2cc3c(=O)n4ccccc4nc3n(CCCN3CCOCC3)c2=N)cc1OC was tested. Which “hERG current change (%, negative = inhibition) at 10uM” value did it give?
The value was -75.1%.

Which “hERG current change (%, negative = inhibition) at 10uM” value does the source give for O=C(Nc1ccc(C(F)(F)F)cc1)C1CCN(c2cnccn2)CC1 here?
The value was -12.5%.

With O=C(CNCc1ccc(Cl)cc1)NCc1ccco1.O=C(O)C(=O)O as the compound, how does the “hERG current change (%, negative = inhibition) at 10uM” value read?
Its value is -17.3%.

How did the “hERG current change (%, negative = inhibition) at 10uM” value turn out when Cc1[nH]c2ccccc2c1/C=N\NC(=O)c1ccco1 was run?
Its value is 11.1%.

With Cc1c2cnn(CC(=O)N3CCC4(CC3)OCCO4)c(=O)c2c(C)n1Cc1ccc(F)cc1 as the compound, how does the “hERG current change (%, negative = inhibition) at 10uM” value read?
Its value is -7.31%.

With COc1cccc(CNCCO)c1OCc1ccccc1.Cl as the compound, how does the “hERG current change (%, negative = inhibition) at 10uM” value read?
The value was -1.31%.

How did the “hERG current change (%, negative = inhibition) at 10uM” value turn out when CCOC(=O)C1=C(C)Nc2nc(SC)nn2C1c1ccc(C(=O)OC)cc1 (stereo not shown) was run?
The value was 5.26%.

With COCCNC(=S)N/N=C(\C)c1cccc([N+](=O)[O-])c1 as the compound, how does the “hERG current change (%, negative = inhibition) at 10uM” value read?
The value was -70.4%.

Cc1cccc(OCC(=O)NNC(=O)c2ccc([N+](=O)[O-])cc2)c1 was tested. Which “hERG current change (%, negative = inhibition) at 10uM” value did it give?
The value was 1.5%.

For COc1cccc(CN(C)C(=O)c2ccc(NS(=O)(=O)c3ccc(F)cc3)cc2)c1OC, which “hERG current change (%, negative = inhibition) at 10uM” value is on record?
Its value is -9.34%.

With CCOC(=O)C1(CCOc2ccccc2)CCN(Cc2ccc(-n3cccn3)cc2)CC1 as the compound, how does the “hERG current change (%, negative = inhibition) at 10uM” value read?
The value was -84.1%.

How did the “hERG current change (%, negative = inhibition) at 10uM” value turn out when CCOC(=O)CNS(=O)(=O)CCN1C(=O)c2ccccc2C1=O was run?
Its value is 1.65%.
